In PubChem BioAssay (Tox21):
Results filed as inconclusive are left out. The source made the active and inactive calls. Calls follow the shape of the dose curve; as a rule, active = well fitted curve in the direction sought with a large enough effect in the repeat runs; inconclusive = weak or mixed curves; inactive = no such curve, though single readings can be large; an effect the other way counts as inactive or inconclusive.

Experiments:
[1] = A CellTox Green Cytotoxicity Assay to monitor cytotoxicity in HEK293 cells - 40 hour (AID 1224871); also: nearly all actives have a fitted effect of over 45% in size
How it was run: (§1)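 Read-out: fluorescence of a cell-impermeant cyanine dye staining DNA of dead cells, proportional to cytotoxicity. HEK293, 600 cells/well with reagent, compound (23 nL DMSO) added after 5 h; reads at 0, 8, 16, 24, 32, 40 h.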

[2] = qHTS RealTime-Glo MT Cell Viability Assay in HEK293 cells - 16 hour (AID 1224872); also: top concentration of the series differs between compounds; nearly all actives have a fitted effect of over 50% in size
How it was run: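 Viability tracked continuously by luminescence as live cells reduce a prosubstrate for NanoLuc; HEK293 cells preincubated 5 h, compound-treated at 37 C, and read at 0, 8, 16, 24, 32 and 40 h.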

[3] = qHTS RealTime-Glo MT Cell Viability Assay in HepG2 cells - 8 hour (AID 1224873); also: nearly all actives have a fitted effect of over 55% in size
How it was run: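 HepG2 cells mixed with RealTime-Glo MT reagents (NanoLuc plus cell-permeant prosubstrate) were seeded at 600 cells/well, incubated 5 h at 37 C/5% CO2, then pinned with compounds in DMSO; nonlytic luminescence tracked viability during 40 h treatment.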

[4] = qHTS RealTime-Glo MT Cell Viability Assay in HEK293 cells - 40 hour (AID 1224874); conditions: RealTime-Glo luminescence; max response: hits give low values; also: nearly all actives have a fitted effect of over 50% in size
How it was run: (§2)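 Luminescence readout at each listed time point; HEK293, 600 cells/well, RealTime-Glo MT reagent added with cells; compounds pinned (23 nL in DMSO) after 5 h at 37 C; continuous culture at 37 C.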

[5] = A CellTox Green Cytotoxicity Assay to monitor cytotoxicity in HEK293 cells - 24 hour (AID 1224875); also: series mostly up to about 77 µM; nearly all actives have a fitted effect of over 45% in size
How it was run: as §1

[6] = A CellTox Green Cytotoxicity Assay to monitor cytotoxicity in HepG2 cells - 16 hour (AID 1224876); also: nearly all actives have a fitted effect of over 45% in size
How it was run: (§3)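 HepG2, 600 cells/well premixed w/ CellTox Green; 5 h settle, 37 C/5% CO2; pintool cpd add (DMSO); 37 C, 40 h; fluorescence read at 0, 8, 16, 24, 32, 40 h.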

[7] = qHTS RealTime-Glo MT Cell Viability Assay in HepG2 cells - 32 hour (AID 1224877); also: nearly all actives have a fitted effect of over 55% in size
How it was run: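 Viability was tracked continuously by NanoLuc luminescence from prosubstrate reduced by living HepG2 cells, at successive time points over 40 h of compound exposure. Cells with reagent were preincubated 5 h at 37 °C before compound addition.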

[8] = A CellTox Green Cytotoxicity Assay to monitor cytotoxicity in HepG2 cells - 24 hour (AID 1224878); also: nearly all actives have a fitted effect of over 45% in size
How it was run: as §3

[9] = A CellTox Green Cytotoxicity Assay to monitor cytotoxicity in HepG2 cells - 40 hour (AID 1224879); also: nearly all actives have a fitted effect of over 40% in size
How it was run: as §3

[10] = qHTS RealTime-Glo MT Cell Viability Assay in HEK293 cells - 0 hour (AID 1224880)
How it was run: as §2
% is scaled to controls: 0 for no effect and ±100 for the full control effect.

O=C1CN=C(c2ccccc2)c2cc([N+](=O)[O-])ccc2N1
inactive: Potency [1] | Potency [2] | Potency [3] | max response [4] -17.7% | Potency [5] | Potency [6] | Potency [7] | Potency [8] | Potency [9] | outcome [10]

CSc1ccc(C(=O)C(C)(C)N2CCOCC2)cc1
inactive: Potency [1] | Potency [2] | Potency [3] | max response [4] 0.297% | Potency [5] | Potency [6] | Potency [7] | Potency [8] | Potency [9] | outcome [10]

CCOP(=S)(OCC)Oc1cc(-c2ccccc2)on1
inactive: Potency [1] | Potency [2] | Potency [3] | max response [4] -12.9% | Potency [5] | Potency [6] | Potency [8] | Potency [9] | outcome [10]

CCCSP(=O)(OCC)Oc1ccc(Br)cc1Cl (stereo not given)
inactive: Potency [1] | Potency [2] | Potency [3] | max response [4] -3.49% | Potency [5] | Potency [6] | Potency [7] | Potency [8] | Potency [9] | outcome [10]

O=C(Oc1ccc(Br)cc1)N1CCN2CCC1CC2
inactive: Potency [1] | Potency [2] | Potency [3] | max response [4] -0.781% | Potency [5] | Potency [6] | Potency [8] | Potency [9] | outcome [10]

CN(C)CCc1ccc(O)cc1
inactive: Potency [1] | Potency [2] | Potency [3] | max response [4] 11.4% | Potency [5] | Potency [6] | Potency [8] | Potency [9] | outcome [10]

CCCCN(CCCCO)N=O
inactive: Potency [1] | Potency [2] | Potency [3] | max response [4] 3.79% | Potency [5] | Potency [6] | Potency [8] | Potency [9] | outcome [10]

C=C(C)CN(CC)c1c([N+](=O)[O-])cc(C(F)(F)F)cc1[N+](=O)[O-]
inactive: Potency [1] | Potency [2] | Potency [3] | max response [4] 0.654% | Potency [5] | Potency [6] | Potency [7] | Potency [8] | Potency [9] | outcome [10]

CN1CCC(N(Cc2ccccc2)c2ccccc2)CC1
inactive: Potency [1] | Potency [2] | Potency [3] | max response [4] 0.452% | Potency [5] | Potency [6] | Potency [7] | Potency [8] | outcome [10]

CNC(=O)Oc1ccccc1C1OCCO1
inactive: Potency [1] | Potency [2] | Potency [3] | max response [4] -0.764% | Potency [5] | Potency [6] | Potency [8] | Potency [9] | outcome [10]

Cc1cccc(C#N)c1
inactive: Potency [1] | Potency [2] | Potency [3] | max response [4] 6.99% | Potency [5] | Potency [6] | Potency [7] | Potency [8] | Potency [9] | outcome [10]

COC(=O)c1ccccc1S(=O)(=O)NC(=O)N(C)c1nc(C)nc(OC)n1
inactive: Potency [1] | Potency [2] | Potency [3] | max response [4] 10.1% | Potency [5] | Potency [6] | Potency [7] | Potency [8] | Potency [9] | outcome [10]

CCC(=O)c1ccccc1
inactive: Potency [1] | Potency [2] | Potency [3] | max response [4] 5.66% | Potency [5] | Potency [7] | Potency [8] | Potency [9] | outcome [10]

CC(C)[N+](=O)[O-]
inactive: Potency [1] | Potency [2] | Potency [3] | max response [4] 0.0306% | Potency [5] | Potency [6] | Potency [7] | Potency [8] | Potency [9] | outcome [10]

CC(C)COP(=O)(OCC(C)C)OCC(C)C
inactive: Potency [1] | Potency [2] | Potency [3] | max response [4] 0.408% | Potency [5] | Potency [7] | Potency [8] | Potency [9]

C[C@@H]1CN(C2CCC(C#N)(c3ccc(F)cc3)CC2)CC[C@]1(C(=O)O)c1ccccc1 (stereo not given in full)
inactive: Potency [1] | Potency [2] | Potency [3] | max response [4] 2.36% | Potency [5] | Potency [6] | Potency [8] | Potency [9] | outcome [10]

CC(C)NCC(O)c1ccc(N)c(C#N)c1 (stereo not given)
inactive: Potency [1] | Potency [2] | Potency [3] | max response [4] 2.86% | Potency [5] | Potency [6] | Potency [7] | Potency [8] | Potency [9] | outcome [10]

C[N+](=O)[O-]
inactive: Potency [1] | Potency [2] | Potency [3] | max response [4] 18.3% | Potency [5] | Potency [6] | Potency [7] | Potency [8] | Potency [9] | outcome [10]

CCOc1nc(C(Cl)(Cl)Cl)ns1
inactive: Potency [1] | Potency [2] | Potency [3] | max response [4] 3% | Potency [5] | Potency [7] | Potency [8] | Potency [9] | outcome [10]

O=NN1CCCCC1
inactive: Potency [1] | Potency [2] | Potency [3] | max response [4] 1.37% | Potency [5] | Potency [7] | Potency [8] | Potency [9] | outcome [10]

Cc1cnc[nH]1
inactive: Potency [1] | Potency [2] | Potency [3] | max response [4] -2.47% | Potency [5] | Potency [7] | Potency [8] | Potency [9] | outcome [10]

ClCCCN1CCN(c2cccc(Cl)c2)CC1
inactive: Potency [1] | Potency [2] | Potency [3] | max response [4] -25.9% | Potency [5] | Potency [6] | Potency [8] | Potency [9] | outcome [10]

O=CNC(N1CCN(C(NC=O)C(Cl)(Cl)Cl)CC1)C(Cl)(Cl)Cl (stereo not given)
inactive: Potency [1] | Potency [2] | Potency [3] | max response [4] -2.73% | Potency [5] | Potency [6] | Potency [8] | Potency [9] | outcome [10]

C[N+](C)=CCl
inactive: Potency [1] | Potency [2] | Potency [3] | max response [4] 17.5% | Potency [5] | Potency [6] | Potency [7] | Potency [8] | Potency [9] | outcome [10]
